Rows were chosen to be rich in hits. Some 3% of all compounds tested hit in one or more screens of this group.
SENP8 block-1 = SENP8 protease inhibition | Q96LD8 | purified SENP8, Z-RLRGG-aminoluciferin cleavage, luminescence | inhibition, % at 10 µM | 330,000 tested, 1.2% active | AID 2540; in the data active = inhibition above about 50%
Target sequence (Q96LD8 whole entry, looked up): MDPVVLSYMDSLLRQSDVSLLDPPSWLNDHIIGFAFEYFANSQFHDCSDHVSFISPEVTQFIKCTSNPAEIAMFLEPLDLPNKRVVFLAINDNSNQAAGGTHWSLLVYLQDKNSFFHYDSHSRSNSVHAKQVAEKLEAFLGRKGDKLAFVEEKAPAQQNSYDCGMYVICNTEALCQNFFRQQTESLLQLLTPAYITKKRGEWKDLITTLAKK
SENP7 inh = inhibitors of human SENP7 protease; inhibition, % at 5 µM; AID 434973; Q9BQF6; 330,000 tested, 1.5% active; recombinant SENP7, Z-RLRGG-aminoluciferin luminescence, 40 min;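 active = inhibition above about 50% at the single test dose, limit read from the data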;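 note: plate controls were DMSO with enzyme for no effect and no enzyme buffer wells for full effect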
SENP8 block-2 = SENP8 (human) protease inhibition | recombinant SENP8, Nedd8 substrate fluorescence | inhibition, % at 20 µM | 360,000 tested, 0.64% active | AID 602440; in the data active = inhibition mostly above about 40%, no sharp cut-off; inactive = mostly below about 27%
SENP6 block = SENP6 protease inhibition. inhibition, % at 10 µM. Recombinant SENP6 catalytic domain, aminoluciferin luminescence. 330,000 tested, 1.8% active. Q9GZR1;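 active = inhibition above about 50% at the single tested dose, limit read from the data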;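 note: plate controls were DMSO wells with enzyme for no effect and DMSO wells lacking enzyme for full effect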
Target sequence (Q9GZR1 628-1112 limits assumed): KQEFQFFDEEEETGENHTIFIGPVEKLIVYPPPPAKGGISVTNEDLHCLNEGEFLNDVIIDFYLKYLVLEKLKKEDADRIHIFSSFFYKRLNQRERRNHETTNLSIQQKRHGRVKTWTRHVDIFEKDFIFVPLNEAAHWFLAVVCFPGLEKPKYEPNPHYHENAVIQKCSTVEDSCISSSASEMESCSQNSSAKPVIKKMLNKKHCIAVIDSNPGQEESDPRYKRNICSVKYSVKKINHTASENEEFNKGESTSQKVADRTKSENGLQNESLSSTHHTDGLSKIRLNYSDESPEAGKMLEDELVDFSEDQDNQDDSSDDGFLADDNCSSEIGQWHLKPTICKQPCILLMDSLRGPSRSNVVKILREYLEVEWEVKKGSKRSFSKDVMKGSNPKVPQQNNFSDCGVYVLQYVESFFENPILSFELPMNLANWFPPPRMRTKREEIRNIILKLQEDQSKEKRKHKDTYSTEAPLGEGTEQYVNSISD
C8 TRAIL sens = caspase-8 TRAIL sensitization; NB7+C8 cells + TRAIL, ATPlite viability luminescence; inhibition (viability loss, TRAIL sensitization), % at 10 µM; 360,000 tested, 1% active;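 active = compounds causing at least 50% loss of cell viability in the single-dose screen, relative to plate controls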
PPC-1+TRAIL kill = PPC-1 cancer cell killing with TRAIL present. PPC-1 cells + TRAIL, ATPLite viability luminescence. cell killing (% activity), % at 4 µM or 5 µM. 220,000 tested, 0.41% active;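 active = cell killing above 50% in the first pass at 4 µM, then a duplicate retest at 5 µM averaging 50% or more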;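 note: plate controls were cells with TRAIL plus DMSO for no effect and medium-only wells lacking cells for full effect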
SENP8 inh conf = confirmation of human SENP8 protease inhibitors; inhibition, % at 25 µM; AID 624319; purified SENP8, Nedd8-AMC/pro-Nedd8 cleavage fluorescence, 30 min; shares compounds with SENP8 block-2; 1,400 tested, 15% active; in the data active = inhibition mostly above about 39%, no sharp cut-off; inactive = mostly below about 34%
An asterisk follows results filed as active; nt = not tested or not shown.

SMILES | SENP8 block-1 | SENP7 inh | SENP8 block-2 | SENP6 block | C8 TRAIL sens | PPC-1+TRAIL kill | SENP8 inh conf
NC(=Nc1ccc(Br)cc1)c1ccccc1 | -13.8 | 3.9 | 6.2 | -8.0 | 7.0 | nt | nt
COCCn1c(SCC(=O)NC2CC2)nc2ccccc21 | -13.7 | 3.1 | 3.3 | -12.5 | 5.5 | nt | nt
O=C1C2CCCCC2C(=O)N1c1ccc(NC2CCN(Cc3ccccc3)CC2)c([N+](=O)[O-])c1 (stereo not given) | -6.0 | 11.1 | 44.3* | -10.0 | -7.1 | -4.5 | 24.7
CC(C)(C)OC(=O)NCCCCCNC(=O)c1nc[nH]c1C(=O)N1CCc2ccccc2C1 | -14.4 | -6.8 | 47.9* | -4.6 | -5.4 | nt | 56.8*
O=S(=O)(c1c(F)cccc1F)N(CCc1ccc(F)cc1)C[C@@H](O)COCc1ccccc1 | nt | nt | 9.5 | nt | -16.7 | nt | nt
CC1(C)CC(=O)C/C(=N/NC(=O)COc2ccc3ccccc3c2Br)C1 | -5.3 | 11.2 | 8.4 | -14.1 | -1.9 | nt | nt
COC(=O)c1ccc(CN2CCCC(CO)(Cc3ccc(F)cc3F)C2)cc1 (stereo not given) | -7.5 | -5.6 | 4.3 | -19.5 | -9.4 | nt | nt
N/C(CS(=O)(=O)c1ccccc1)=N\OC(=O)c1ccc(F)cc1 | -1.8 | -5.3 | 6.2 | 5.4 | -3.3 | nt | nt
CC(=O)Nc1ccc(S(=O)(=O)N2CCN(C(=O)CCC3CCCC3)CC2)cc1 | -5.3 | -7.4 | 45.5* | 2.1 | -14.8 | 3.8 | 10.6
O=S(=O)(c1ccc(Cl)cc1)N1CCN(C(=S)NCC2CCCO2)CC1 (stereo not given) | -2.4 | -11.5 | 1.8 | -10.6 | -6.7 | nt | nt
N#C/C(C(N)=O)=c1/ccc2c(c1)N1C3=C(CCCC3)CC3CCCCC31N=2 (stereo not given) | 10.6 | 0.1 | nt | 10.1 | nt | 28.4 | nt
COCCNC(=O)CCC1CCN(Cc2cccc(Oc3ccccc3)c2)CC1 | -15.5 | -11.8 | 9.2 | -15.7 | 11.6 | nt | nt
CCOC(=O)/C(=C\c1ccc([N+](=O)[O-])o1)NC(=O)c1ccccc1 | -3.7 | 9.7 | 41.9* | -16.4 | 14.0 | 5.1 | 22.1
COC(=O)c1c(NC(=O)COC(=O)C2CCC2)sc(C)c1C | -8.0 | -5.0 | -17.1 | -4.1 | -1.2 | nt | nt
COc1cccc(-c2nc(-c3ccc(NC(=O)c4ccncc4)cc3)no2)c1 | 2.3 | -0.5 | 7.2 | 4.0 | 19.5 | 2.2 | nt
N#C/C(=C\C1=C(N2CCOCC2)C(=C/c2cccc([N+](=O)[O-])c2)/CC1)C(=O)Nc1ccccc1F | nt | nt | 47.9* | nt | 13.8 | 1.5 | 19.4
CCOc1cc(/C=C/c2cc(C(=O)O)c3ccccc3n2)ccc1O | -6.3 | -10.5 | -425.4 | 4.6 | 37.5 | 21.8 | nt
COc1ccc(N(CCC#N)C(=O)/C(C#N)=C\c2cccs2)cc1 | -11.0 | -2.1 | 33.5* | -19.1 | -10.4 | 16.1 | 9.9
CC(Nc1ccc(Br)cc1)C(=O)N/N=C/c1ccccc1OCc1ccccc1 (stereo not given) | -12.8 | -6.5 | 46.5* | -2.5 | -1.5 | 12.2 | 22.0
COC(=O)C(C(C)=O)C1=C/C(=N\S(=O)(=O)c2ccc(C)cc2)c2ccccc2C1=O (stereo not given) | -3.0 | -3.4 | 9.4 | 2.7 | -6.7 | -12.6 | nt
CN(C(=S)Nc1ccc(Oc2ccccc2)cc1)c1ccc(O)cc1 | nt | nt | 46.5* | nt | 4.4 | 39.1 | 15.1
Cc1[nH]n(-c2ccccc2)c(=O)c1S(=O)(=O)c1ccccc1 | -0.2 | 2.5 | 71.1* | -4.9 | 8.7 | 1.9 | 43.2*
CCOc1ccc(N(CC(=O)NCc2ccccc2)S(C)(=O)=O)cc1 | 2.4 | 11.0 | 48.1* | -11.0 | -15.0 | -16.8 | 27.6
COc1ccc(CCNC(=O)C(=O)NCC2CCCN2S(=O)(=O)c2ccccc2)cc1OC (stereo not given) | -15.6 | -3.6 | 5.4 | -4.1 | 32.2 | nt | nt
O=C1Nc2ccccc2C1=O | -3.8 | 3.5 | 44.1* | -16.2 | -1.9 | nt | 14.3
SMILES | SENP8 block-1 | SENP7 inh | SENP8 block-2 | SENP6 block | C8 TRAIL sens | PPC-1+TRAIL kill | SENP8 inh conf
O=C(O)c1ccc(Cl)c(S(=O)(=O)NCc2ccco2)c1 | -12.5 | 4.3 | 42.9* | -9.7 | -6.2 | -13.5 | -7.8
CCCN1C(=O)/C(=C2/C=Cc3ccccc3N2CC)SC1=S | -5.0 | 1.1 | 28.3 | 0.7 | 5.7 | 5.5 | nt
CN(C)C(=S)Nc1ccc2c(c1)OCO2 | 8.3 | 6.6 | 10.7 | 11.6 | 15.3 | 3.4 | nt
CC(C)[C@H](NC(=O)N1c2ccccc2NC(=O)[C@@H]1C(C)C)C(=O)N[C@@H](C(=O)O)c1ccccc1 | 10.1 | -4.3 | -175.0 | -0.4 | 29.6 | nt | nt
O=S(=O)(c1ccc(NC(=S)Nc2ccc3c(c2)OCO3)cc1)N1CCOCC1 | 4.9 | 11.1 | 44.5* | 12.9 | -5.2 | 22.0 | -4.9
O=c1[nH]n2c(=O)c3c([nH]c2c1N=Nc1cccc(C(F)(F)F)c1)CCCC3 | -5.9 | -5.7 | 56.0* | 4.7 | -11.5 | 22.7 | 24.4
Cc1ccccc1C(=O)Nc1ccc(-c2nnc(SC(C)C(=O)O)n2C)cc1 (stereo not given) | -4.3 | -11.0 | 41.0* | -13.2 | 9.4 | -15.6 | 16.0
N#CC1=C(N)Oc2n[nH]c(-c3cccs3)c2C1c1cccs1 (stereo not given) | 10.8 | 23.9 | 59.4* | 33.3 | -6.0 | -18.9 | 15.0
Cc1ccc(N/C=C/c2onc(C)c2[N+](=O)[O-])cc1 | 28.6 | 77.8* | 53.5* | 59.6* | -9.8 | 17.3 | 14.4
C/C(=C\C(=O)c1ccccc1)Nc1ccc2c(c1)OCO2 | -17.9 | 0.9 | 66.9* | -11.0 | 23.4 | -24.4 | 20.7
O=C(NCc1ccc(F)cc1)C(c1ccco1)N(C(=O)c1csnn1)c1ccccc1 (stereo not given) | 3.6 | 0.1 | -3.5 | 16.6 | 12.3 | nt | nt
CCOC(=O)C(/C=C(\C#N)C(=O)OCC)=C(/N)N1CCN(c2ccc(Cl)cc2)CC1 | -3.3 | 6.6 | 46.5* | -6.6 | 3.3 | 2.6 | 23.2
Cc1ccc(OC(C)C(=O)N(Cc2cccs2)C2CCS(=O)(=O)C2)cc1C (stereo not given) | -10.6 | 6.0 | 41.0* | 5.2 | -11.6 | 8.5 | 7.8
O=C1CN(c2ccc(Cl)cc2)C(=O)CN1NC(=S)Nc1ccc(Cl)cc1 | 2.2 | 5.9 | 42.7* | 13.1 | -9.0 | 3.0 | 11.6
COc1ccccc1C1(O)CCN(CC(=O)Nc2nc(-c3ccccc3)cs2)CC1 | 0.6 | 1.2 | 4.5 | -4.4 | 9.5 | -3.1 | nt
Cc1cccc(Nc2nc(N3CCN(C)CC3)nc(N)c2[N+](=O)[O-])c1 | -9.6 | -7.1 | 40.5* | -24.6 | -3.3 | 19.2 | 3.1
O=C(c1cc2ccccc2o1)N(C1CC1)C1(C(=O)Nc2ccccc2)CCCC1 | -9.2 | -2.8 | 3.5 | -4.6 | 4.4 | 6.0 | nt
Cc1ccc(-c2cc(=O)c3ccccc3[nH]2)cc1 | -7.7 | 5.8 | -5.7 | 7.3 | 35.0 | 22.5 | nt
Cc1ccc(S(=O)(=O)N2CCOCC2)cc1C(=O)OCC(=O)N1CCc2ccccc2C1 | nt | nt | 51.1* | nt | 15.2 | 42.3 | 37.0
Cc1cccc(NC(=O)CNC(=O)CNC(=O)Cc2ccccc2)c1 | -8.3 | 1.7 | 0.8 | -0.5 | -16.0 | nt | nt

High-throughput results: PubChem BioAssay, Sanford-Burnham Center for Chemical Genomics
